Assay results: PMC11995724, “Antibiotic target discovery by integrated phenotypic and activity-based profiling of electrophilic fragments” (Cell chemical biology, 2025)
Hit rate of the full screen: of about 3,200 compounds, about 75 (2%) showed an effect of 50% or more. The list comes from a sample in which strong results are over-represented; it also holds similar structures and randomly drawn compounds.

These compounds were tested on T1, S. aureus MSSA476. Settings: relative growth, OD600, TSB; 25 µM; inhibitor.
T1 construct: MSSA476
Design: species or system S. aureus MSSA476 (TSB) or V. cholerae SAD30 (LB); 384-well bacterial growth screen at 25 uM, OD600 relative to DMSO control

| Structure (SMILES) | % of control remaining |
| --- | --- |
| N#CC(=Cc1c(F)c(F)c(F)c(F)c1F)C(=O)NC1CCCCC1 [8-O15, 2-cyano-N-cyclohexyl-3-(2,3,4,5,6-pentafluorophenyl)prop-2-enamide] | 32.5311% |
| CCN1C(=O)CC[C@H](CNC(=O)C(C)Cl)[C@H]1c1cnn(C)c1 (mixture of isomers) [6-L13, rac-2-chloro-N-{[(2R,3S)-1-ethyl-2-(1-methyl-1H-pyrazol-4-yl)-6-oxopiperidin-3-yl]methyl}propanamide] | 89.122% |
| C=CC(=O)Nc1ccc(S(C)(=O)=O)cc1OCC [2-C08, N-(2-ethoxy-4-methanesulfonylphenyl)prop-2-enamide] | 116.275% |
| CS(=O)(=O)N1CCCc2cc(C(=O)CCl)ccc21 [10-H19, 2-chloro-1-(1-methanesulfonyl-1,2,3,4-tetrahydroquinolin-6-yl)ethan-1-one] | 1.5625% |
| CC(c1ccc(C(F)(F)F)c(Cl)c1)N(C)C(=O)CCl (centres unmarked) [7-F14, 2-chloro-N-{1-[3-chloro-4-(trifluoromethyl)phenyl]ethyl}-N-methylacetamide] | 6.593% |
| CC(Cl)C(=O)N[C@@H]1CCc2c(C#N)cccc21 (stereo partly drawn) [6-P14, 2-chloro-N-[(1R)-4-cyano-2,3-dihydro-1H-inden-1-yl]propanamide] | 122.927% |
| CC(Cl)C(=O)N(Cc1nnc(-c2ccccc2Cl)o1)C1CC1 (centres unmarked) [5-B17, 2-chloro-N-{[5-(2-chlorophenyl)-1,3,4-oxadiazol-2-yl]methyl}-N-cyclopropylpropanamide] | 92.5319% |
| C=CC(=O)Nc1ccc(C(=O)NC2CCN(S(C)(=O)=O)CC2)cc1 [2-M21, N-(1-methanesulfonylpiperidin-4-yl)-4-(prop-2-enamido)benzamide] | 120.801% |
| CCc1ccccc1NC(=O)CN(C)C(=O)C(C)Cl (centres unmarked) [4-P05, 2-chloro-N-{[(2-ethylphenyl)carbamoyl]methyl}-N-methylpropanamide] | 90.7099% |
| Cc1c(C#N)c(NC(=O)CCl)n(Cc2cccs2)c1C [4-C04, 2-chloro-N-{3-cyano-4,5-dimethyl-1-[(thiophen-2-yl)methyl]-1H-pyrrol-2-yl}acetamide] | 108.623% |
| Cc1cc(C)cc(-c2cc(NC(=O)CCl)n(-c3ccccc3)n2)c1 [4-K04, 2-chloro-N-[3-(3,5-dimethylphenyl)-1-phenyl-1H-pyrazol-5-yl]acetamide] | 80.4192% |
| CCOc1ccc(C(=O)C(C)Cl)cc1 (centres unmarked) [10-G06, 2-chloro-1-(4-ethoxyphenyl)propan-1-one] | 80.3125% |
| O=C(CCl)N(Cc1ccccc1)c1ccccc1 [4-G13, N-benzyl-2-chloro-N-phenylacetamide] | 77.7513% |
| CC(Cl)C(=O)Nc1ccc(S(N)(=O)=O)cc1 (stereo not drawn) [6-B06, 2-chloro-N-(4-sulfamoylphenyl)propanamide] | 82.2927% |
| O=C(CCl)NCCS(=O)(=O)N1CCc2ccccc21 [6-H04, 2-chloro-N-[2-(2,3-dihydro-1H-indole-1-sulfonyl)ethyl]acetamide] | 86.0488% |
| O=C(CCl)c1ccc(F)c(F)c1 [10-L13, 2-chloro-1-(3,4-difluorophenyl)ethan-1-one] | 110.313% |
| CCS(=O)(=O)N1CCc2cc(C(=O)CCl)ccc21 [10-E18, 2-chloro-1-[1-(ethanesulfonyl)-2,3-dihydro-1H-indol-5-yl]ethan-1-one] | 0.3125% |
| CC(C)Oc1ccccc1C=C(C#N)C(=O)Nc1ccc(Cl)cc1 [9-L20, N-(4-chlorophenyl)-2-cyano-3-[2-(propan-2-yloxy)phenyl]prop-2-enamide] | 108.464% |
| CC(Cl)C(=O)N1CCn2c(nn(CC(=O)N(C)C)c2=O)C1 (centres unmarked) [7-K17, 2-[7-(2-chloropropanoyl)-3-oxo-2H,3H,5H,6H,7H,8H-[1,2,4]triazolo[4,3-a]pyrazin-2-yl]-N,N-dimethylacetamide] | 89.4819% |
| O=C1CCc2cc(C(=O)CCl)ccc2N1 [10-M03, 6-(2-chloroacetyl)-1,2,3,4-tetrahydroquinolin-2-one] | 83.125% |
| Cc1cc(C(=O)CCl)c(C)n1C(C)c1ccccc1 (centres unmarked) [10-P17, 2-chloro-1-[2,5-dimethyl-1-(1-phenylethyl)-1H-pyrrol-3-yl]ethan-1-one] | 101.563% |
| CC(Cl)C(=O)NC(c1ccc(F)cc1)c1cnn(C)c1 (centres unmarked) [7-C19, 2-chloro-N-[(4-fluorophenyl)(1-methyl-1H-pyrazol-4-yl)methyl]propanamide] | 93.2496% |
| Cc1ccc(NC(=O)CN2CCN(C(=O)CCl)CC2)cc1.Cl [4-D16, 2-[4-(2-chloroacetyl)piperazin-1-yl]-N-(4-methylphenyl)acetamide hydrochloride] | 131.872% |
| O=C(CCl)N1N=C(c2cccs2)CC1c1cccc(O)c1 (centres unmarked) [6-L04, 2-chloro-1-[5-(3-hydroxyphenyl)-3-(thiophen-2-yl)-4,5-dihydro-1H-pyrazol-1-yl]ethan-1-one] | 3.7561% |
| O=C(CCl)N1N=C(c2cccs2)CC1c1ccccc1O (centres unmarked) [4-K20, 2-chloro-1-[5-(2-hydroxyphenyl)-3-(thiophen-2-yl)-4,5-dihydro-1H-pyrazol-1-yl]ethan-1-one] | 3.049% |
| CC(C)N(c1ccccc1)c1ccc(NC(=O)CCl)cc1 [6-I17, 2-chloro-N-{4-[phenyl(propan-2-yl)amino]phenyl}acetamide] | 116.78% |
| Cc1cc(C(=O)CCl)c(C)n1-c1ccc2c(c1)OCO2 [10-K14, 1-[1-(1,3-dioxaindan-5-yl)-2,5-dimethyl-1H-pyrrol-3-yl]-2-chloroethan-1-one] | 139.375% |

| Structure (SMILES) | % of control remaining |
| --- | --- |
| Cc1cc(C=C(C#N)C(=O)Nc2ccccc2)c(C)n1C1CC1 [8-E14, 2-cyano-3-(1-cyclopropyl-2,5-dimethyl-1H-pyrrol-3-yl)-N-phenylprop-2-enamide] | 129.793% |
| Cc1cc(-n2c(C)cc(C(=O)CCl)c2C)no1 [10-C18, 2-chloro-1-[2,5-dimethyl-1-(5-methyl-1,2-oxazol-3-yl)-1H-pyrrol-3-yl]ethan-1-one] | 123.125% |
| O=C(CCl)N1c2ccccc2SCC1c1ccccc1 (centres unmarked) [4-M18, 2-chloro-1-(3-phenyl-3,4-dihydro-2H-1,4-benzothiazin-4-yl)ethan-1-one] | 9.528% |
| CCOc1ccc(C=C(C#N)C(=O)Nc2cccc3ncccc23)cc1 [8-A07, 2-cyano-3-(4-ethoxyphenyl)-N-(quinolin-5-yl)prop-2-enamide] | 131.452% |
| CCOC(=O)c1[nH]c(C)c(C(=O)CCl)c1C [10-A10, ethyl 4-(2-chloroacetyl)-3,5-dimethyl-1H-pyrrole-2-carboxylate] | 136.563% |
| Cc1cc(C(=O)CCl)c(C)n1-c1ccc(OC(F)F)c(Cl)c1 [10-K04, 2-chloro-1-{1-[3-chloro-4-(difluoromethoxy)phenyl]-2,5-dimethyl-1H-pyrrol-3-yl}ethan-1-one] | 0% |
| Cc1ccc(C2CC(c3cccs3)=NN2C(=O)CCl)cc1 (centres unmarked) [4-I22, 2-chloro-1-[5-(4-methylphenyl)-3-(thiophen-2-yl)-4,5-dihydro-1H-pyrazol-1-yl]ethan-1-one] | 118.533% |
| CCN(Cc1ccccc1)C(=O)CCl [6-O21, N-benzyl-2-chloro-N-ethylacetamide] | 79.9024% |
| Cc1nn(-c2ccccc2)c(C)c1CN(C)C(=O)CCl [7-B03, 2-chloro-N-[(3,5-dimethyl-1-phenyl-1H-pyrazol-4-yl)methyl]-N-methylacetamide] | 93.5636% |
| C=CC(=O)N1CCN(Cc2cc(=O)n3ccsc3n2)CC1 [3-F22, 7-{[4-(prop-2-enoyl)piperazin-1-yl]methyl}-5H-[1,3]thiazolo[3,2-a]pyrimidin-5-one] | 101.698% |
| COc1ccc(C2=NN(C(=O)CCl)C(c3cccc(C)c3)C2)cc1 (centres unmarked) [4-G20, 2-chloro-1-[3-(4-methoxyphenyl)-5-(3-methylphenyl)-4,5-dihydro-1H-pyrazol-1-yl]ethan-1-one] | 10.2906% |
| O=C1C=CC(=O)N1c1ccc(F)c(Cl)c1 [10-D15, 1-(3-chloro-4-fluorophenyl)-2,5-dihydro-1H-pyrrole-2,5-dione] | 109.688% |
| COc1cc(NC(=O)CCl)cc(OC)c1 [4-G09, 2-chloro-N-(3,5-dimethoxyphenyl)acetamide] | 119.295% |
| N#Cc1cc([N+](=O)[O-])ccc1NC(=O)CCl [4-O09, 2-chloro-N-(2-cyano-4-nitrophenyl)acetamide] | 100.619% |
| CS(=O)(=O)N1CCc2cc(C(=O)CCl)ccc21 [10-B19, 2-chloro-1-(1-methanesulfonyl-2,3-dihydro-1H-indol-5-yl)ethan-1-one] | 0.3125% |
| CCC(=O)N1CCc2cc(C(=O)CCl)ccc21 [10-C22, 1-[5-(2-chloroacetyl)-2,3-dihydro-1H-indol-1-yl]propan-1-one] | 125.938% |
| C=CC(=O)N(CC)CC(=O)N1CCCC1c1cn(C)nc1C (stereo not drawn) [2-N12, N-{2-[2-(1,3-dimethyl-1H-pyrazol-4-yl)pyrrolidin-1-yl]-2-oxoethyl}-N-ethylprop-2-enamide] | 110.009% |
| COc1ccc(C(=O)CCl)cc1Cl [10-D10, 2-chloro-1-(3-chloro-4-methoxyphenyl)ethan-1-one] | -0.3125% |
| CC(C)NC(=O)C(C#N)=Cc1cccc(Cl)c1Cl [9-C07, 2-cyano-3-(2,3-dichlorophenyl)-N-(propan-2-yl)prop-2-enamide] | 109.963% |
| Cc1cc(NC(=O)CCl)c([N+](=O)[O-])cc1C [4-F21, 2-chloro-N-(4,5-dimethyl-2-nitrophenyl)acetamide] | 87.2797% |
| Cc1c(C#N)c(NC(=O)CCl)n(Cc2ccco2)c1C [4-D09, 2-chloro-N-{3-cyano-1-[(furan-2-yl)methyl]-4,5-dimethyl-1H-pyrrol-2-yl}acetamide] | 96.0457% |
| O=C(CCl)c1ccc2c(c1)-c1ccccc1C2 [10-H17, 2-chloro-1-(9H-fluoren-3-yl)ethan-1-one] | 1.875% |
| Cc1ccccc1-n1c(C)cc(C(=O)CCl)c1C [10-H20, 2-chloro-1-[2,5-dimethyl-1-(2-methylphenyl)-1H-pyrrol-3-yl]ethan-1-one] | 118.75% |
| CC(c1ccc(C(F)(F)F)cc1F)N(C)C(=O)CCl (centres unmarked) [7-P18, 2-chloro-N-{1-[2-fluoro-4-(trifluoromethyl)phenyl]ethyl}-N-methylacetamide] | 94.5055% |
| CC(=O)c1ccccc1NC(=O)C(C)Cl (centres unmarked) [5-O19, N-(2-acetylphenyl)-2-chloropropanamide] | 103.825% |
| N#CC(=Cc1ccc([N+](=O)[O-])o1)C(=O)NCc1ccco1 [8-I17, 2-cyano-N-[(furan-2-yl)methyl]-3-(5-nitrofuran-2-yl)prop-2-enamide] | -0.6639% |
